# From PubChem BioAssay
# Compounds with a hit are over-represented: about 5.7% of the library has one in this group of screens.
# IL1B secr inh – blocks inflammasome-driven IL-1 beta release | THP-1 LPS/ATP IL-1B secretion, AlphaLISA, 16 h; stronger effect = lower value | activity change, % at 57.5 µM | 360,000 tested, 4.7% active | AID 743279; in the data active = activity change below about -50%; inconclusive = mostly about -30% to -49%; note: % is set by controls: 0 for no effect and ±100 for the full control effect
#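 THP-1 cells pretreated 1 hr with compounds (up to 57.5 uM final), then stimulated with LPS (250 ng/mL final) plus ATP (1.25 mM final); secreted IL-1B measured by AlphaLISA after 16 hr, decreased signal indicating inhibition.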
# ATXN viability – viability counter-screen for ATXN expression inhibitors; 400,000 tested, 0.49% active; Potency, µM (highest dose often 56.7 µM), most hits filed as cytotoxic; S2 cells (HEK-293 line with an ATXN2-luciferase reporter) viability, CellTiter-Fluor protease fluorescence, 24 h; AID 651635; note: potency is the fitted concentration of half-maximal effect; nearly all actives have a fitted effect of over 40% in size
# HepG2 tox – counter-screen for TGF-b inhibitors: cytotoxicity in HepG2 cells | 410,000 tested, 0.76% active | HepG2 CAGA-GFP viability, ATP luminescence, 18 h | Potency, µM (top dose mostly 46.1 µM), inactives show at the top dose activity change, negative = cytotoxicity, most hits filed as cytotoxic; note: potency is the fitted concentration of half-maximal effect
#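 HepG2 CAGA-GFP cells (1000/well, DMEM with 1% FBS) received compound, then TGF-beta at 500 pg/mL final, and were incubated 18 hours at 37 degrees C. Viability was read by CellTiter-Glo luminescence. Media-only wells were set as complete cell-killing and DMSO as no toxicity.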
# TGFb inhibitor – inhibitors of TGF-b signaling | HepG2 CAGA-GFP TGF-b/SMAD3 reporter, GFP fluorescence, 18 h; TGF-beta stimulated, 500 pg/mL final | Potency, µM (titrated, usually from 46.1 µM), without a hit: at the highest dose activity, negative = inhibition, hits mostly inhibitors | 410,000 tested, 1.2% active | AID 588855; note: potency is the fitted concentration of half-maximal effect; % is set by controls: 0 for no effect and ±100 for the full control effect; nearly all actives have a fitted effect of over 65% in size
#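 Read-out: total well GFP (ex488/em500-530) summed from mean per-cell fluorescence. Cells: HEPG2 CAGA-GFP, 1% FBS DMEM, 18 h at 37 degrees C with 500 pg/mL final TGF-beta. Unstimulated wells served as the full-inhibition control; stimulated DMSO wells = 0%.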
# ATXN2 expr inh – reduces ATXN2 reporter expression in HEK-293 cells. HEK-293 ATXN2-luciferase reporter, luminescence, 24 h. Potency, µM (highest dose often 57 µM), without a hit: top-dose activity change, negative = inhibition, most hits filed as inhibitors. 360,000 tested, 0.72% active. AID 1745845; note: potency is the fitted concentration of half-maximal effect; % is set by controls: 0 for no effect and ±100 for the full control effect; nearly all actives have a fitted effect of over 55% in size
#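 qHTS (up to 57 uM final) was run with 24 h compound exposure of reporter cells at 37 °C. Each well was multiplexed: SteadyGlo luminescence measured ATXN2-luciferase expression after a fluorogenic Gly-Phe-AFC viability readout (25 uM final).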
# * marks the source's active call; other numbers are inactive results; i = inactive; ? = inconclusive; / = not tested or not shown; [ ] = another dose, or the depositor's remark. Unless noted, calls come from the whole dose curve; as a rule, active = well fitted curve in the direction sought with a large enough effect; inconclusive = small, poorly fitted or top-dose-only effect, or another doubt; inactive = no such curve, though single readings can be large; an effect the other way counts as inactive or inconclusive.
SMILES,IL1B secr inh,ATXN viability,HepG2 tox,TGFb inhibitor,ATXN2 expr inh
CC12CNCC(C)(CN(C(c3ccccc3)c3ccccc3)C1)C2,-81*,i,-59%,?,-38%
O=C(c1ccc2c(c1)N(Cc1ccc(Cl)cc1)C(=O)c1ccccc1S2(=O)=O)N1CCCCCC1,/,i,-1%,-2%,?
O=C(OCc1cc(=O)oc2cc(O)ccc12)c1cc(S(=O)(=O)N2CCOCC2)ccc1F,-103*,i,16%,-1%,-9%
C=C1CCN(C(CC(C)C)C(=O)NCc2ccc(OC)cc2)S(=O)(=O)c2ccccc21 (stereo not drawn),/,/,-10%,-16%,/
CC1CCN(C(=O)Cn2cc(SCC(=O)NCc3ccccc3Cl)c3ccccc32)CC1,/,/,-11%,0%,/
Cn1cc(C(=O)[C@@H]2CCc3nc[nH]c3C2)c2ccccc21,/,i,/,/,-9%
CCOC(=O)[C@]12CCCC=C1N(Cc1cccc3ccccc13)C(=O)[C@H](CC(=O)NCc1ccc(OC)c(OC)c1)C2,-69*,?,/,/,?
CC(O)(COc1ccccc1)c1ccc2c(c1)CN(Cc1cccc3cccnc13)CCO2 (stereo not drawn),/,i,/,/,/
Cc1nn2c(N)c(-c3ccccc3)cnc2c1-c1ccc(Cl)cc1,-69*,i,-35%,?,80%
COc1cccc(CNC(=O)C2CCN(C(=O)N3CCOc4ccc(Cl)cc43)CC2)c1OC,/,/,-23%,-29%,/
COc1cc2c(cc1NS(=O)(=O)c1cccc(C#N)c1)n(C)c(=O)n2C,/,/,-8%,6%,/
CC(=O)c1cccc(NC(=O)c2sc(Cl)nc2C)c1,-54*,i,38%,17%,-45%
COc1c(N2C[C@@H]3CCCN[C@H]3C2)c(F)cc2c(=O)c(C(=O)O)cn(C3CC3)c12,/,i,/,/,-31%
CNC(=O)N(O)C1N(/N=C/c2ccc(N(C)C)cc2)C(=S)SC1(C)C (stereo not drawn),10,i,-18%,-18%,5%
Cc1ccc2nc(SCc3nc4ccccc4c(=O)[nH]3)[nH]c2c1,-98*,i,0%,0%,-3%
O=C(Nc1cc(S(=O)(=O)N2CCOCC2)ccc1Cl)c1cc([N+](=O)[O-])ccc1Cl,-97*,?,-5%,?,?
CC(C)N=c1scc(-c2ccco2)n1/N=C/c1ccc(O)c(O)c1,-13,32µM*,-64%,?,0%
Oc1nc(Nc2ccc(F)cc2)sc1/C=C1\C=Nc2ccccc21,-78*,?,-27%,?,-2%
COc1ccc(C(=O)CC(=O)c2ccc(C(C)(C)C)cc2)cc1,8,i,-8%,-3%,?
O=S(=O)(c1ccc(F)cc1)N(CC(O)Cn1c2ccccc2c2ccccc21)c1ccccc1 (stereo not drawn),/,/,-87%,?,?
NC(=O)c1cc2ccccc2oc1=NCc1ccccc1,-26,i,-8%,37%,8%
O=C(NCCCN1CCOCC1)c1cc(-c2ccc(Br)cc2)on1,-62*,i,-2%,-11%,-38%
Cc1cc(NCCCn2ccnc2)n2nc(-c3ccc(Cl)cc3)cc2n1,-65*,i,-21%,-8%,8%
CCc1nc(Nc2ccccc2O)c2oc3ccccc3c2n1,0,i,4%,5%,-11%
CC(C)c1cc(NC(=O)CCl)on1,-79*,?,-50%,?,/
SMILES,IL1B secr inh,ATXN viability,HepG2 tox,TGFb inhibitor,ATXN2 expr inh
COc1ccc(/C=C/c2nc3ccccc3n2Cc2ccccc2OC)cc1,-201*,i,-33%,-24%,-21%
CCOCCCNCc1cn(-c2ccc(F)cc2F)nc1-c1ccccc1C,-77*,i,-2%,-5%,-15%
CCCc1ncc(CN2CCCC(C(=O)Nc3ccc(-c4cccc(OC)c4)cc3)C2)cn1 (stereo not drawn),-9,i,-31%,?,?
O=C1CC(c2cccc(Cl)c2Cl)c2cc3c(cc2N1)OCCO3 (stereo not drawn),/,i,-3%,12%,-6%
Nc1ccc(-c2nc3ccc(C(=O)O)cc3s2)cc1,4,i,-3%,13%,1.4µM*
CCN1C(=O)c2ccccc2Sc2ccc(NC(=O)Nc3ccc(C(C)=O)cc3)cc21,/,/,-23%,?,/
COc1ccc(S(=O)(=O)Nc2cccc3c2O[C@H](CN(C)Cc2ccc(Cl)c(Cl)c2)[C@@H](C)CN([C@H](C)CO)C3=O)cc1,-56*,?,-5%,?,?
CCc1ccc(N2CCN(S(=O)(=O)CC34CCC(CC3=O)C4(C)C)CC2)cc1 (stereo not drawn),-67*,i,-6%,-5%,-28%
O=C(Nc1cccc(Br)c1)c1ccc2c(c1)SC1=NS(=O)(=O)CCN12,-62*,i,-14%,18%,/
CCn1c2ccccc2c2cc(NC(=O)COC(=O)Cc3cn4ccsc4n3)ccc21,-6,i,1%,?,28µM*
COc1ccc(NC(=S)N=Nc2c(O)[nH]c3ccccc23)cc1,34,?,-22%,6.3µM*,/
CCO[C@H]1OC(C(=O)N2CCN(Cc3ccc4c(c3)OCO4)CC2)=C[C@@H](c2ccc(C(F)(F)F)cc2)[C@@H]1CCCO,-77*,/,-21%,?,?
CCc1ccccc1NC(=O)c1nnn(Cc2ccc(Cl)cc2)c1N,/,i,-3%,?,-23%
Cc1c(Cl)cccc1NC(=O)C1CC(=O)N(C2CCCC2)C1 (stereo not drawn),-58*,i,-7%,-16%,-5%
N#CCSc1nc2cc(C(=O)N3CCCC3)ccc2c(=O)n1Cc1ccccc1,-53*,i,3%,0%,-4%
COC(=O)c1ccc(C2c3[nH]c4ccccc4c3C[C@H]3C(=O)N(C4CCN(Cc5ccccc5)CC4)CC(=O)N23)cc1 (stereo partly drawn),0,i,-17%,-21%,-16%
CCOC(=O)[C@H]1O[C@H]1C(=O)N[C@@H](CC(C)C)C(=O)NCCC(C)C,/,/,/,/,0%
Brc1ccc(/C=C2\C=Cc3ccccc32)cc1,/,/,-33%,-7%,/
COc1ccc(-c2cn(/N=C/c3ccc(Cl)cc3Cl)c(N)n2)cc1,-66*,i,3%,?,-21%
O=C(NCCc1nc2ccccc2n1CCCOc1ccc(Cl)cc1)C1CCCCC1,/,/,-97%,18µM*,/
Cc1cc(NC(=O)CCN2C(=O)c3ccccc3C2=O)no1,-4,i,16%,-5%,8%
CCc1ccccc1Nc1cc(C(=O)NC(C)c2ccccc2)c2ccccc2n1 (stereo not drawn),/,?,-24%,?,-34%
O=C(Nc1cc(C(F)(F)F)cc(C(F)(F)F)c1)c1cc(Cl)ccc1O,/,/,/,/,0.86µM*
Cc1cc(C)c2c(c1)/C(=C/C(=O)c1ccc(Br)s1)C(=O)N2,-106*,?,3%,-1%,18µM*
COc1ccc(CCC(=O)Nc2ccc(C)c(S(=O)(=O)N(C)C)c2)cc1OC,18,i,-15%,-1%,-22%
